# Experiments:
# Assay in all cases: thermal shift delta Tm vs DMSO control; higher = stronger stabilization (binding)
# Settings in all cases: 12.5 µM; protein concentration 2 µM
# [1] = system: LOC_OS02G45750-cb003
# Procedure, shortened: (§1)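 Heating from 25°C to 95°C at 0.05°C/s, fluorescence was recorded for 19.5 μl wells of 2 μM E. coli-expressed, purified rice kinase domain in 100 mM potassium phosphate pH 7.5, 150 mM NaCl, 10% glycerol and 5 × SYPRO Orange with compound in DMSO. Boltzmann fits gave melting temperatures for this differential scanning fluorimetry assay. The shift reported is the mean of three replicates against the DMSO-only protein.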
# [2] = system: LOC_OS02G54510-cb004
# Procedure, shortened: as §1
# [3] = system: LOC_OS03G04050-cb001
# Procedure, shortened: as §1
# [4] = system: LOC_OS03G12390-cb001
# Procedure, shortened: as §1
# [5] = system: LOC_OS03G27990-cb004
# Procedure, shortened: as §1
# [6] = system: LOC_OS03G50450-cb001
# Procedure, shortened: as §1
# [7] = system: LOC_OS03G50810-cb003
# Procedure, shortened: as §1
# [8] = system: LOC_OS04G35114-cb001
# Procedure, shortened: as §1
# [9] = system: T1, LOC_OS04G38480-cb003
# T1 sequence (whole entry): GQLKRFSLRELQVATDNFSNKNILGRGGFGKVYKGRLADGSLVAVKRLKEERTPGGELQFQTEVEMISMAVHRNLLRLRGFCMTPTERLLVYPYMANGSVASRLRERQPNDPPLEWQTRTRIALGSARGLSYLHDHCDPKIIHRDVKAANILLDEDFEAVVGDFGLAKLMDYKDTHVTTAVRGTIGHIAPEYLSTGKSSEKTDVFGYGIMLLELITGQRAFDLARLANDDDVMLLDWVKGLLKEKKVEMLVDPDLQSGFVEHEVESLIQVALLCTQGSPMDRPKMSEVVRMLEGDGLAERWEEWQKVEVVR
# Procedure, shortened: as §1
# [10] = system: T2, LOC_OS04G41100-cb001
# T2 sequence (whole entry): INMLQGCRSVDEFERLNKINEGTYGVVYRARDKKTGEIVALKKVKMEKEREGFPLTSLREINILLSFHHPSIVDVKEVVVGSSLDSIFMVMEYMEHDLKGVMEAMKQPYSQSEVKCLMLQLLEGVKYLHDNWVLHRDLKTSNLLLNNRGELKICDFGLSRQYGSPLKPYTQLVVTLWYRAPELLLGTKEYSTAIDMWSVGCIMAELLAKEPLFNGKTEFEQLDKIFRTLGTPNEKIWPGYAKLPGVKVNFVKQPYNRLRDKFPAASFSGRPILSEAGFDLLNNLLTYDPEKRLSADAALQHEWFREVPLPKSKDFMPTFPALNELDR
# Procedure, shortened: as §1
# [11] = system: LOC_OS04G57630-cb004
# Procedure, shortened: as §1
# [12] = system: LOC_OS05G07850-cb002
# Procedure, shortened: as §1
# [13] = system: LOC_OS05G16824-cb004
# Procedure, shortened: as §1
# [14] = system: LOC_OS05G28520-cb001
# Procedure, shortened: as §1
# [15] = system: LOC_OS05G30820-cb001
# Procedure, shortened: as §1
# [16] = system: LOC_OS05G43570-cb004
# Procedure, shortened: as §1
# [17] = system: LOC_OS06G16330-cb003
# Procedure, shortened: as §1
# [18] = system: T3, LOC_OS06G22820-cb001
# T3 sequence (whole entry): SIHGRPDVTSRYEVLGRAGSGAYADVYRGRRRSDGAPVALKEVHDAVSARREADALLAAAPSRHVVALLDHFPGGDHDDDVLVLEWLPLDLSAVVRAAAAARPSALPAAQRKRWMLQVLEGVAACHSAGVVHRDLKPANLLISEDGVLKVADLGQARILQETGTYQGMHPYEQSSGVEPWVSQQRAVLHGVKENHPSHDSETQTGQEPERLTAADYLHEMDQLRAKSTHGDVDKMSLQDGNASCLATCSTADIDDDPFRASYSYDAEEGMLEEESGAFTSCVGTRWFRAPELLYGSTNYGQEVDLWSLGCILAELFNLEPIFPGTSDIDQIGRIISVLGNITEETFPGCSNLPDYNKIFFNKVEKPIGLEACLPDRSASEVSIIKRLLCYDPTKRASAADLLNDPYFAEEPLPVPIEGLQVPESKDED
# Procedure, shortened: as §1
# [19] = system: LOC_OS07G06570-cb004
# Procedure, shortened: as §1
# [20] = system: LOC_OS07G07230-cb001
# Procedure, shortened: as §1
# 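Note: purified Escherichia coli-expressed rice kinase domain construct.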
# Sequence of LOC_OS06G16330-cb003 (as listed by the source): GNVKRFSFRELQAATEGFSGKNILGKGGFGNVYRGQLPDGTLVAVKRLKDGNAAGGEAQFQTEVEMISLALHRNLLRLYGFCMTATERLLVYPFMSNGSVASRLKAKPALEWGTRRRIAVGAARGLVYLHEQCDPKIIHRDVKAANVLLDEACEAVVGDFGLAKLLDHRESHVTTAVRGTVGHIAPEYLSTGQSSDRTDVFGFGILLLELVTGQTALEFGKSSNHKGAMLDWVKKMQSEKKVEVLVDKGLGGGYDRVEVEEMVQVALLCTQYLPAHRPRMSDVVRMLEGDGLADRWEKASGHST
SMILES,thermal shift delta Tm [1] [°C],thermal shift delta Tm [2] [°C],thermal shift delta Tm [3] [°C],thermal shift delta Tm [4] [°C],thermal shift delta Tm [5] [°C],thermal shift delta Tm [6] [°C],thermal shift delta Tm [7] [°C],thermal shift delta Tm [8] [°C],thermal shift delta Tm [9] [°C],thermal shift delta Tm [10] [°C],thermal shift delta Tm [11] [°C],thermal shift delta Tm [12] [°C],thermal shift delta Tm [13] [°C],thermal shift delta Tm [14] [°C],thermal shift delta Tm [15] [°C],thermal shift delta Tm [16] [°C],thermal shift delta Tm [17] [°C],thermal shift delta Tm [18] [°C],thermal shift delta Tm [19] [°C],thermal shift delta Tm [20] [°C]
COc1cc(Nc2ncc(F)c(Nc3ccc4c(n3)N(COP(=O)(O)O)C(=O)C(C)(C)O4)n2)cc(OC)c1OC [R788 (Fostamatinib) Disodium],2.5,0.47,0.33,1.17,1.08,7.52,2.27,2.02,2.06,0.34,0.34,7.08,6.19,0.86,1.5,0.56,6.28,0.9,1.71,0.59
COc1cc(N2CCC(N)CC2)ccc1Nc1ncc(Cl)c(-c2c[nH]c3ccccc23)n1,2.46,1.23,0.85,14.1,5.3,8.66,6.42,3.73,4.68,1.54,4.46,13.4,8.24,1.74,2.33,1.06,10.4,0.85,2.26,1.14
Cc1cc2c(F)c(Oc3ncnn4cc(OC[C@@H](C)OC(=O)[C@H](C)N)c(C)c34)ccc2[nH]1,1.3,-0.11,0.25,-0.23,1.72,-0.29,0.18,5.17,0.59,0.68,0.17,2.83,1.32,0.65,0.41,0.24,0.16,0.5,0.52,0.42

# From the supplement of paper PMC9694430
